Unmarked numbers belong to inactive results. Records with an inconclusive call do not appear. Active and inactive are the calls of the source. Unless noted, calls come from the whole dose curve; as a rule, active = well fitted curve in the direction sought with a large enough effect in the repeat runs; inconclusive = weak or mixed curves; inactive = no such curve, though single readings can be large; an effect the other way counts as inactive or inconclusive.

This note sets out measurements from PubChem BioAssay (Tox21).

Experiment [1] in a line: qHTS assay for small molecule agonists of the p53 signaling pathway (AID 651631; calls by dose curve; note: nearly all actives have a fitted effect of over 15% in size). In a few lines:
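Readout was fluorescence from the LiveBLAzer FRET substrate, applied for 2 h at room temperature after 16 h compound exposure at 37 °C. Cells were the p53RE-bla HCT-116 line, with beta-lactamase driven by p53 response elements.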
In general terms: qHTS replaces the single test concentration by a dilution series.

The nature of experiment [2]: qHTS assay for small molecules that induce genotoxicity in human embryonic kidney cells expressing luciferase-tagged ATAD5 (AID 651632). Note: nearly all actives have a fitted effect of over 15% in size. The method, boiled down:
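Test compounds were delivered by pin tool onto HEK293T reporter cells (2,000/well) expressing ATAD5 fused to luciferase. After 16 hr at 37C, 5% CO2, Amplite was added for 30 min at room temperature and luminescence was measured.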

The nature of experiment [3]: qHTS assay for small molecules that induce genotoxicity in human embryonic kidney cells expressing luciferase-tagged ATAD5 - cell viability (AID 651634; calls by dose curve; note: nearly all actives have a fitted effect of over 25% in size). In a few lines: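 Quantitative high-throughput format. HEK293T cells expressing ATAD5 fused to luciferase were plated at 2,000 cells/well and treated 15.5 hr with compound versus DMSO. Viability was determined by fluorescent live-cell protease substrate, 30 min at 37C.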

Experiment [4] is described as follows: qHTS assay for small molecule disruptors of the mitochondrial membrane potential - cell viability (AID 720634; calls by dose curve;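 note: human HepG2 liver cancer cells; series mostly up to about 83 µM; nearly all actives have a fitted effect of over 20% in size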). The method, boiled down:
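Same-well counter-screen: following the MMP dye addition, CellTiter-Glo was added to 1 hr compound-treated HepG2 cells and luminescence read after 30 min at room temperature.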

Experiment [5] can be described thus: qHTS assay for small molecule disruptors of the mitochondrial membrane potential (AID 720635). Note: potency is the fitted concentration of half-maximal effect. In a few lines:
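Mitochondrial membrane potential tracked with Mito-MPS dye, red aggregates (ex 540/em 590 nm) against green monomers (ex 490/em 535 nm). Compound treatment 1 hr at 37C, dye 30 min in HepG2.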

Experiment [6] can be described thus: qHTS assay to test for compound auto fluorescence at 590 nm (red) in HepG2 cells (AID 720674). In a few lines:
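1 hr compound incubation on HepG2 cells, 37 C, 5% CO2; plate read ex 540 nm / em 590 nm; intensities reported as Rose Bengal sodium equivalents.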

The nature of experiment [7]: qHTS assay to test for compound auto fluorescence at 535 nm (green) in HepG2 cells (AID 720675).
A short description of experiment [8]: qHTS assay to test for compound auto fluorescence at 460 nm (blue) in HEK293 cells (AID 720678). In a few lines:
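Triamterene serves as the blue fluorophore standard. Compound signal at 405/460 nm is read in HEK293 wells (2,000 cells, 10% dialyzed FBS) after overnight treatment at 37C.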

A short description of experiment [9]: qHTS assay to test for compound auto fluorescence at 590 nm (red) in HEK293 cells (AID 720679). In a few lines:
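We plated HEK293 cells in 10% dialyzed FBS medium, let them adhere for 4-5 hr, then added 23 nL compound. Overnight at 37C and 5% CO2 preceded fluorescence measurement at 540/590nm.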

A short description of experiment [10]: qHTS assay to test for compound auto fluorescence at 460 nm (blue) in HEK293 cell free culture (AID 720681). The method, boiled down: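 Blue fluorescence (Ex 405/Em 460 nm, triamterene-equivalent) was read immediately after pin transfer of compound or DMSO into medium (DMEM, 10% FBS) without cells.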
Experiment [11] in a line: qHTS assay to test for compound auto fluorescence at 535 nm (green) in HEK293 cell free culture (AID 720682). The method, boiled down:
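Compounds were pin-transferred into cell-free DMEM with 10% FBS, and green fluorescence was read at excitation 485 nm and emission 535 nm. Intensities were expressed as fluorescein-equivalent values.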

Experiment [12] in a line: qHTS assay to test for compound auto fluorescence at 590 nm (red) in HEK293 cell free culture (AID 720683). The method, boiled down: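 Red-channel autofluorescence of compounds in culture medium (DMEM, 10% FBS), no cells, measured at 540/590 nm. Rose Bengal sodium is the reference fluorophore for equivalence.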
Experiment [13] in a line: qHTS assay to test for compound auto fluorescence at 590 nm (red) in HepG2 cell free culture (AID 720684). The method, boiled down:
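No cells present: MEM + 10% FBS only. Compound pinned in, red label read (540/590 nm). Activity = fluorescence equivalent to Rose Bengal sodium.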

A short description of experiment [14]: qHTS assay to test for compound auto fluorescence at 460 nm (blue) in HepG2 cell free culture (AID 720685). The method, boiled down:
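Cell-free plates of MEM plus 10% FBS received 23 nL compound or DMSO vehicle; blue-channel (405/460 nm) intensity scored against triamterene as reference fluorophore.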

Experiment [15] can be described thus: qHTS assay to test for compound auto fluorescence at 535 nm (green) in HepG2 cell free culture (AID 720686).
Experiment [16] addresses Glucocorticoid receptor (Homo sapiens) (UniProt P04150). The experiment in a line: qHTS assay to identify small molecule agonists of the glucocorticoid receptor (GR) signaling pathway (AID 720691; active = well fitted activation curve with a large enough effect in the signal ratio in the repeat runs, not every such curve was filed as active; the % refers to the signal ratio). The method, boiled down:
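A HeLa cervical cancer line expressing GR and a glucocorticoid response element-driven beta-lactamase gene is treated with compounds for 18 h; LiveBLAzer B/G FRET substrate is then applied and fluorescence read.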

For experiment [17] the target is unchanged. The experiment is described as follows: qHTS assay to identify small molecule antagonists of the glucocorticoid receptor (GR) signaling pathway (AID 720692; active = well fitted inhibition curve with a large enough effect in the signal ratio in the repeat runs, not every such curve was filed as active; the % refers to the signal ratio). The method, boiled down: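 GRE-bla HeLa line, dex-stimulated (5 nM final). Compound exposure 18 h, 37 C. Beta-lactamase FRET read after 2 h RT substrate.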
A short description of experiment [18]: qHTS assay for small molecule agonists of the p53 signaling pathway - cell viability (AID 651633; calls by dose curve; note: series mostly up to about 83 µM; nearly all actives have a fitted effect of over 30% in size). The method, boiled down:
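Viability counter-read: CellTiter-Glo luminescence (30 min, room temperature) in the same p53RE-bla plates. These plates had been exposed to compounds for 16 h at 37 C.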

Experiment [19] in a line: qHTS assay to test for compound auto fluorescence at 460 nm (blue) in HepG2 cells (AID 720687). The method, boiled down:
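Blue-channel autofluorescence (Ex/Em 405/460 nm, triamterene-equivalent) was measured after 1 hr compound exposure at 37 C, 5% CO2. Cells were HepG2, plated overnight at 37 C in MEM plus 10% FBS.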

Experiment [20] is described as follows: qHTS assay to test for compound auto fluorescence at 535 nm (green) in HEK293 cells (AID 720680).
% is set by controls: 0 for no effect and ±100 for the full control effect.

Chain of Glucocorticoid receptor (Homo sapiens) (P04150 whole entry, looked up): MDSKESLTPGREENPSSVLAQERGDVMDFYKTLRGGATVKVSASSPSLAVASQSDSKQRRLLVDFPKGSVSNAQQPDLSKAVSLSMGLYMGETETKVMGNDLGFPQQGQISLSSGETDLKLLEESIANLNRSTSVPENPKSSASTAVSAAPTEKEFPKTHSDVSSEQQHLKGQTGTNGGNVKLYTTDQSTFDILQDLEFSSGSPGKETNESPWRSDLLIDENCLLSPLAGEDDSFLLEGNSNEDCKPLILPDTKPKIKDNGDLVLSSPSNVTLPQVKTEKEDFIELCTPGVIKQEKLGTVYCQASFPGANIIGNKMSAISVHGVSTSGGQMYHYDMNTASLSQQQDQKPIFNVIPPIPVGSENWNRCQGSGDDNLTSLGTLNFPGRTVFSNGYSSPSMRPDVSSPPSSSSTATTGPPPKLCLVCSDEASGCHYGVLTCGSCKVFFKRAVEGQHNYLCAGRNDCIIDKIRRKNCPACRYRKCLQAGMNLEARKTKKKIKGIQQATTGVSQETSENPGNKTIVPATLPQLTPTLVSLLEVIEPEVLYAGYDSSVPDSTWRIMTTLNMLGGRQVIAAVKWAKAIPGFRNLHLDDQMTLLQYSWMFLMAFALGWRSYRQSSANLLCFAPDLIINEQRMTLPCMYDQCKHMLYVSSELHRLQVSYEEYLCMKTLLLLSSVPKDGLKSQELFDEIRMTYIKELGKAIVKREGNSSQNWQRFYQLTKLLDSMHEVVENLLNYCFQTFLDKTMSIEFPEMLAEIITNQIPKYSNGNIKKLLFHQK

`Cc1nc2ccc(Cl)cc2[nH]1`: the Potency entry in experiment [1], in experiment [2], in [5] and in experiment [16] was “inactive” each time. Besides, the compound was classed as inactive in experiment [3], in experiment [4], in [6], in experiment [7], in [8] and in experiment [9]. The compound was classed as inactive in experiment [10], in experiment [11], in experiment [12], in experiment [13], in experiment [14] and in [15]. For the same compound, the outcome in experiment [17] was inactive.
For the compound `CCCCCCCCCCCCCCCC(=O)OC`, the Potency result in experiment [1], in [2] and in [16] was “inactive” each time. Besides, the compound was called inactive in experiment [18], in experiment [3] and in experiment [17]. In addition, the fluorescence, relative to Rose Bengal in experiment [6] is 0.0004% [at 18.6 µM]. Moreover, in experiment [8], the fluorescence, % of triamterene was 0.179% [at 18.6 µM]. Moreover, the fluorescence, % of fluorescent control in [9] was -0.225% [at 18.6 µM]; in [10] it was -0.0484% [at 18.6 µM]; in experiment [12], -0.033% [at 18.6 µM]; in experiment [14], -0.0427% [at 18.6 µM]; in [19] it was 0.0931% [at 18.6 µM]. For the same compound, the activity change in [11] was -0.0305% [at 18.6 µM]. The fluorescence, % of Rose Bengal in [13] was 0.0231% [at 18.6 µM]. Moreover, the fluorescence, % of fluorescein control in [15] is -0.0231% [at 18.6 µM].
Consider `COC(=O)c1c(C)cc(O)c(C)c1O`, for which the Potency result in experiment [1] and in experiment [2] was “inactive” in each case. The compound was called inactive in [18], in [4], in experiment [6], in experiment [7], in experiment [8] and in experiment [9]. The call in [20], in experiment [10], in experiment [11], in [13] and in [14] was inactive. The Potency in [5] was 12.2 µM (active).
Turning to `O=C(O)COc1ccc2ccccc2c1`, the Potency entry in experiment [1], in [2] and in experiment [5] was “inactive” in each case. Further, the outcome in [18], in experiment [6], in experiment [7], in [8], in experiment [9] and in experiment [20] was inactive. Further, the result in experiment [10], in experiment [11], in experiment [13], in experiment [14], in [19] and in experiment [17] was inactive.
As for `CC(C)OC(=O)C(C(=O)OC(C)C)=C1SC=CS1`, the Potency entry in experiment [1], in [2] and in experiment [16] was “inactive” throughout. Besides, the outcome in [18], in [6], in experiment [7], in experiment [9], in experiment [10] and in [11] was inactive. Moreover, the compound was classed as inactive in experiment [12], in experiment [13], in [14], in experiment [15], in experiment [19] and in experiment [17].
Take `CN(C)CCc1c[nH]c2ccc(C[C@H]3COC(=O)N3)cc12`: the Potency result in experiment [1], in experiment [2] and in experiment [16] was “inactive” in each case. Also, the outcome in experiment [18], in experiment [6], in [7], in experiment [8], in experiment [9] and in experiment [20] was inactive. For the same compound, the result in experiment [10], in experiment [11], in experiment [12], in experiment [13], in [14] and in experiment [15] was inactive. The result in experiment [19] and in experiment [17] was inactive.
With `CSC(=O)c1cccc2nnsc12`, the Potency result in experiment [1], in [2] and in experiment [5] was “inactive” in each case. Moreover, the compound was called inactive in experiment [3], in experiment [4], in [6], in [7], in [8] and in experiment [9]. Besides, the compound was classed as inactive in experiment [20], in experiment [10], in experiment [11], in [12], in [13] and in experiment [14]. In addition, the compound was called inactive in experiment [19] and in [17].
As to `O=C(O)CCCCCCCCCC(=O)O`, the Potency result in experiment [1], in [2] and in [16] was “inactive” in each case. The outcome in experiment [18], in experiment [4], in [6], in [7], in experiment [8] and in experiment [9] was inactive. The call in experiment [20], in [10], in experiment [11], in experiment [12], in [13] and in experiment [14] was inactive. Also, the result in experiment [15], in experiment [19] and in [17] was inactive.
